Screening data: PubChem BioAssay, Paczesny and Yang Labs, IUPUI and University of Michigan
The sample as a whole holds a higher share of hits than the screen did.
ST2 IL33 inh: inhibitors of human ST2 (IL1RL1) binding to IL-33; Q01638; AID 1259354; AlphaLISA ST2-Fc/biotin-IL-33 interaction, 1 h; actives 2.3% (n = 78,000); inhibition, % for hits at 17 µM; in the data active = inhibition above about 30%
Target sequence (Q01638 whole entry, looked up): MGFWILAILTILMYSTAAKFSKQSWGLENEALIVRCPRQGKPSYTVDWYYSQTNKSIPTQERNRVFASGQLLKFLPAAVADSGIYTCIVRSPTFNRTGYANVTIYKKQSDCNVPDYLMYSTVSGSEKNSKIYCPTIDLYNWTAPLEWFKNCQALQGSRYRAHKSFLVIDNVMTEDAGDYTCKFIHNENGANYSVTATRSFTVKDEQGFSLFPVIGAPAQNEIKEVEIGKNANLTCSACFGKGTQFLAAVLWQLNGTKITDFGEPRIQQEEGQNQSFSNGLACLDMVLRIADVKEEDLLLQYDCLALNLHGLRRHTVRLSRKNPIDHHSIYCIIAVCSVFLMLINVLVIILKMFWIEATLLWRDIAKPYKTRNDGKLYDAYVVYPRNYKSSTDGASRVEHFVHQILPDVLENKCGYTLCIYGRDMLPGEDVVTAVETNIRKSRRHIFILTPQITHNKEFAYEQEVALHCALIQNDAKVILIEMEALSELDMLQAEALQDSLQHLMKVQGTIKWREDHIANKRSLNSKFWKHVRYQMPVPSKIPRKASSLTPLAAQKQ
* marks the source's active call; other numbers are inactive results; i = inactive.

SMILES	ST2 IL33 inh
COc1ccc([N+](=O)[O-])cc1NC(=O)CCc1nc(-c2ccccc2F)no1	i
COc1ccc2cc(C3CN(C(=O)c4cccc(C)c4O)CCO3)ccc2c1 (centres undefined)	i
Cc1ccccc1-c1cc(O)c2c(c1)CN(C(=O)c1cccc(=O)[nH]1)CCO2	i
CCOC(=O)C1=C(N)OC2=C(C(=O)CCC2)C1c1cccc(Br)c1 (centres undefined)	i
O=C(/C=C/c1ccc(-c2ccc([N+](=O)[O-])cc2Cl)o1)c1ccco1	i
C=CCNc1nc(NCC=C)nc(OC)n1	i
CCC1=NN(C(=O)c2cccnc2)C(O)(c2ccc(Br)cc2)C1 (centres undefined)	i
CCN(CC)CCNC(=O)c1cc2cc3cc(OC)ccc3nc2s1	i
Cc1ccc(N2C(=O)C3C4C=CC(O4)C3C2=O)cc1[N+](=O)[O-] (centres undefined)	i
O=C(CCCn1cnnn1)NCc1cccnc1N1CCCCCCC1	i
O=[N+]([O-])c1ccc(C2Nc3c(cccc3C(F)(F)F)C3C=CCC32)cc1 (centres undefined)	i
CSc1nsc(SC)c1NC(=O)Nc1ccc(Br)cc1	i
Cc1ccc(Nc2nc(-c3ccc(O)c(O)c3)cs2)nc1	42%*
O=C1C(=Cc2cccn2-c2ccc(Br)cc2)C(=O)c2ccccc21	i
O=[N+]([O-])c1ccc2nc(/C=C/c3ccco3)[nH]c2c1	32%*
Cc1cc(/C=C2/C(=O)NC(=O)N(c3ccccc3)C2=O)c(C)n1-c1ccc([N+](=O)[O-])cc1	i
COc1cccc(C(=O)NCC2CCCN(CC#Cc3ccccc3)C2)c1OC (centres undefined)	i
CC(=O)NC(=O)c1cc2cc(Cl)cc(Cl)c2oc1=Nc1cccc(C#N)c1	i
CC(C)CN(CC(C)C)C(=O)c1cccc(Br)c1	i
O=C1C(=O)N(CN2CCCCCC2)c2ccccc21	42%*
CC1=NN(c2ccccc2)C(=O)/C1=C/c1ccc(O)c(Cl)c1	i
O=C(COC(=O)c1ccc(Cl)cc1)c1ccc(Br)cc1	i
CCN(CCNC(=O)CN1C(=O)/C(=C/c2ccccc2F)Sc2ccccc21)c1ccccc1	42%*
CCc1ccccc1NC(=O)CSc1nnc(-c2ccncc2)n1-c1ccccc1	i
COCCCNC(=O)c1nn(-c2ccc(OC)c(Cl)c2)c(=O)c2c1c1ccccc1n2C	i
SMILES	ST2 IL33 inh
CC(C)(C)CC(=O)Nc1ccc(Nc2ccccc2)cc1	33%*
CCOC(=O)c1oc2ccccc2c1NC(=O)c1c(F)cccc1F	i
Cc1cc(NC(=O)c2cc(-c3ccc(Cl)c(Cl)c3)on2)no1	i
Cc1ccc2[nH]c3c(c2c1)CN(Cc1ccccc1)CC3	i
Cc1cccc2oc(-c3cc(N=Cc4cc([N+](=O)[O-])ccc4O)ccc3O)nc12	32%*
O=[N+]([O-])c1ccc(C2Nc3ccccc3-c3nc4ccccc4n32)cc1 (centres undefined)	i
Cc1cccnc1CN(C)Cc1nc(C(C)C)cs1	i
Cc1ccccc1-c1nc2cc(N=Cc3cc([N+](=O)[O-])ccc3O)ccc2o1	i
Cc1cccc(NS(=O)(=O)c2ccc(F)cc2)c1	i
CC(=O)c1ccc(N=Cc2cc(Cl)cc(Cl)c2O)cc1	i
CC1=C(C(=O)Nc2ccc(C)cc2C)C(c2ccc(F)cc2)n2nnnc2N1 (centres undefined)	i
O=C(Cn1c(=O)[nH]c2ccsc2c1=O)NCc1ccc(F)cc1	i
Clc1cccc(CN2CCCC2c2ccccn2)c1 (centres undefined)	i
N#Cc1ccc(N=c2oc3ccccc3cc2C(=O)Nc2ccccc2)cc1	33%*
Cc1cc(C)n(-c2cc(N3CCN(C(=O)c4ccco4)CC3)ccc2[N+](=O)[O-])n1	i
O=c1[nH]c(CN2CCOCC2)nc2c1C1(CCCCC1)Cc1ccccc1-2	i
CCOc1ccc(/C=C2\N=C(c3ccccc3OC)OC2=O)cc1OCC	34%*
COc1ccc(NC(=O)c2oc3ccccc3c2NC(=O)COc2ccccc2)cc1	i
CCOc1ccc(C(=O)Nc2c(C)cc(Br)cc2C)cc1[N+](=O)[O-]	i
COc1ccc(N2CCCS2(=O)=O)cc1NC(=O)c1ccc(C(C)(C)C)cc1	i
COc1ccc(-c2nc(N3CCC(C)CC3)nc3nn4c(C)cc(C)nc4c23)cc1	i
Cc1ccc2c(c1)N(CC(=O)NCc1ccccn1)C(=O)CO2	i
c1ccc(CCn2c3ccccc3c3nnc(SCCN4CCOCC4)nc32)cc1	i
Cn1c(=NC(=O)c2ccc(S(=O)(=O)N3CCCC3)cc2)sc2cc(Cl)ccc21	i
O=C(Cn1cc2ccccc2n1)N1CCCC(Nc2cccc(F)c2)C1 (centres undefined)	i
SMILES	ST2 IL33 inh
O=C1C=CC(=NS(=O)(=O)c2ccc(Cl)cc2)c2ccccc21	60%*
COCCN(CCOC)CC[C@@H]1CC[C@H](O)[C@@H](C(=O)Nc2ccccc2)O1	38%*
CC1OC(Nc2ccccc2[N+](=O)[O-])C(O)C(O)C1O (centres undefined)	i
Clc1ccc(-c2noc([C@@H]3Cc4nc[nH]c4CN3Cc3cccs3)n2)cc1	30%*
Cc1cccc(C(=O)N2C(C)CCCC2C)c1 (centres undefined)	i
CN(C)c1ncc2c(n1)CCCC2NC(=O)CCn1cncn1 (centres undefined)	i
O=C(NCCN1CCN(C(=O)c2cccc(F)c2)CC1)C(=O)Nc1ccccc1	i
CC1(C)CC(=O)C2=C(C1)OC(N)=C(C#N)C2c1cccc(I)c1 (centres undefined)	i
CNCC(=O)N1CCCCC1CCN1CCCC1=O (centres undefined)	i
Cc1ccc(C(O)=C2C(=O)C(=O)N(c3ccccn3)C2c2ccccc2Cl)cc1 (centres undefined)	i
O=C(CN1C(=O)/C(=C\c2ccc(Cl)cc2)Sc2ccccc21)NCc1ccccn1	42%*
COc1ccc(S(=O)(=O)N2CCCC2)cc1	i
COc1cc(/C=C2\SC(=Nc3c(C)n(C)n(-c4ccccc4)c3=O)NC2=O)ccc1O	i
C#CCNC(=O)C[C@@H]1C[C@@H](C(C)C)[C@H](CNC(=O)C2CC2)C=C1C	i
Cc1cccn2c(=O)c3cc(C(=O)N(Cc4ccccc4)C(C)C)n(C)c3nc12	i
CN(C(=O)CCC(=O)NC1CCCCCC1)C1CC(C)(C)NC(C)(C)C1	i
CCCOC(=O)C1=C(C)NC2=C(C(=O)C(C(=O)OC)C(C)C2)C1c1ccc(Cl)c(Cl)c1 (centres undefined)	i
N#Cc1nc(COc2ccccc2Cl)oc1NCCCn1ccnc1	45%*
CC(C)c1ccc(N2C(=O)C3C4C=CC(C4)C3C2=O)cc1 (centres undefined)	i
COc1ccc(C(=O)c2nc3ccccc3n2C)cc1	i
O=C(c1ccc(Cl)cc1Cl)N1CCCCCC1	i
O=C(Nc1cccc(C(=O)Nc2ccccc2Cl)c1)c1ccc([N+](=O)[O-])cc1	i
NC(=O)C1CCCC1C(N)=O (centres undefined)	i
CCCOc1cccc(C(=O)Nc2ccc(C)cc2[N+](=O)[O-])c1	32%*
c1ccc(-c2nnc(SCC3CCOCO3)n2-c2ccccc2)cc1 (centres undefined)	31%*
Cc1cc(S(=O)(=O)N2CCN(c3ccc(F)cc3)CC2)ccc1Cl	i
CCSc1nc2ccc([N+](=O)[O-])cc2[nH]1	i
CC(=O)c1ccc2c(c1)c1ccccc1n2C	i
